Consider 17 molecules from PubChem BioAssay (NCATS).

Each structure is given as a SMILES string. Where “and” joins values, the source holds several entries; their conditions need not be identical. Identical values can stand only once. Results filed as inconclusive are left out. Values without a mark were called inactive. Calls of active or inactive are those of the source. The call rests on the fitted dose curve; in most records, active means well fitted inhibition curve with a large enough effect; inconclusive means small, poorly fitted or top-dose-only effect; inactive means flat fitted curve, though single readings scatter.

One experiment has as its system CRL-7250. The experiment is described as follows: Cytotoxic Profiling of Annotated Libraries Using Quantitative High-Throughput Screening (AID 1296008). On max response: on the % scale 0 is the no-effect control and ±100 the full control effect. The settings on record: Five cell lines viability, CellTiter-Glo ATP luminescence, 48-72 h; max response: stronger effect = lower value. An outline of the steps: (§1)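 Cells exposed to compounds for 48 or 72 hr at 37 degrees Celsius. Viability read as ATP-coupled luminescence with CellTiter-Glo after 10 min at room temperature.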

The test system of a further experiment is HaCat. The experiment is described as above. The settings on record: Five cell lines viability, CellTiter-Glo ATP luminescence, 48-72 h; max response: stronger effect = lower value. An outline of the steps: as §1
For another experiment, the system named is GB4. Description: qHTS profiling for inhibitors of Plasmodium falciparum proliferation (AID 504749). Further: potency means the concentration at half of the fitted maximal effect. The settings on record: P. falciparum in erythrocytes, SYBR Green DNA, 72 h; series mostly up to 28.7 µM. The method in brief: (§2)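 Each compound contacts P. falciparum-infected red blood cells for 72 h at 37 C; lysis buffer (Tris, EDTA, saponin, Triton X, SYBR Green I) is added and fluorescence measured next morning; values normalized to controls.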

The next experiment concerns HB3. The description is as above. The settings on record: P. falciparum in erythrocytes, SYBR Green DNA, 72 h; series mostly up to 28.7 µM. An outline of the steps: as §2
The subject of a further experiment is ICS. The description is as above. The settings on record: P. falciparum in erythrocytes, SYBR Green DNA, 72 h; series mostly up to 28.7 µM. The method in brief: as §2
For the next experiment, the system named is JCK. The description is as above. The settings on record: P. falciparum in erythrocytes, SYBR Green DNA, 72 h; series mostly up to 28.7 µM. The method in brief:
as §2

Another experiment deals with N140. Described as above. The settings on record: P. falciparum in erythrocytes, SYBR Green DNA, 72 h; series mostly up to 28.7 µM. An outline of the steps: as §2
In the next experiment the test system is P93_24. Described as above. The settings on record: P. falciparum in erythrocytes, SYBR Green DNA, 72 h; series mostly up to 28.7 µM. An outline of the steps: as §2
The test system of the next experiment is P94_40. The description is as above. The settings on record: P. falciparum in erythrocytes, SYBR Green DNA, 72 h; series mostly up to 28.7 µM. The method in brief: as §2
In another experiment the test system is PAD. The experiment is described as above. The settings on record: P. falciparum in erythrocytes, SYBR Green DNA, 72 h; series mostly up to 28.7 µM. An outline of the steps: as §2
The test system of a further experiment is PC15. The description is as above. The settings on record: P. falciparum in erythrocytes, SYBR Green DNA, 72 h; series mostly up to 28.7 µM. The method in brief: as §2
For the next experiment, the system named is PC26. Described as above. The settings on record: P. falciparum in erythrocytes, SYBR Green DNA, 72 h; series mostly up to 28.7 µM. An outline of the steps: as §2
In another experiment the test system is PC49. The experiment is described as above. The settings on record: P. falciparum in erythrocytes, SYBR Green DNA, 72 h; series mostly up to 28.7 µM. An outline of the steps:
as §2

The next experiment relates to SC27B. Described as above. The settings on record: P. falciparum in erythrocytes, SYBR Green DNA, 72 h; series mostly up to 28.7 µM. The method in brief: as §2
A further experiment relates to TAB109. Described as above. The settings on record: P. falciparum in erythrocytes, SYBR Green DNA, 72 h; series mostly up to 28.7 µM. The method in brief:
as §2

In another experiment the test system is TAB113. The experiment is described as above. The settings on record: P. falciparum in erythrocytes, SYBR Green DNA, 72 h; series mostly up to 28.7 µM. The method in brief: as §2
The test system of a further experiment is TAB165. The description is as above. The settings on record: P. falciparum in erythrocytes, SYBR Green DNA, 72 h; series mostly up to 28.7 µM. The method in brief:
as §2

The subject of another experiment is W2. The description is as above. The settings on record: P. falciparum in erythrocytes, SYBR Green DNA, 72 h; series mostly up to 28.7 µM. The method in brief: as §2
Another experiment relates to HEK293. Description: Cytotoxic Profiling of Annotated Libraries Using Quantitative High-Throughput Screening (AID 1296008). On max response: on the % scale 0 is the no-effect control and ±100 the full control effect. The settings on record: Five cell lines viability, CellTiter-Glo ATP luminescence, 48-72 h; max response: stronger effect = lower value. An outline of the steps: as §1
Another experiment deals with KB-3-1. Described as above. The settings on record: Five cell lines viability, CellTiter-Glo ATP luminescence, 48-72 h; max response: stronger effect = lower value. The method in brief:
as §1
Further: nearly all actives have a fitted effect of over 60% in size.

Take `O=C1OC(CCN2CCCCC2)OC1(c1ccccc1)c1ccccc1` (configuration not stated): the max response was -20% with CRL-7250 and 4.71% in the experiment with HaCat.

Consider `NC(=O)CS(=O)C(c1ccccc1)c1ccccc1` (configuration not stated), for which the Potency entry in the experiment with GB4, in the experiment with HB3, in the experiment on ICS, in the experiment with JCK, in the experiment with N140 and with P93_24 was “inactive” in each case. Moreover, the Potency entry with P94_40, in the experiment with PAD, in the experiment on PC15, in the experiment on PC26, in the experiment on PC49 and in the experiment with SC27B was “inactive” in each case. The Potency result in the experiment with TAB109, in the experiment with TAB113, in the experiment with TAB165 and in the experiment on W2 was “inactive” in each case. Further, the max response in the experiment on CRL-7250 is 1.08%; in the experiment on HEK293, 2.52%; in the experiment on HaCat, -6.49%; with KB-3-1, 3.03%.

For `COc1cc(CCN)cc(OC)c1OC`, the max response in the experiment with CRL-7250 was -14.6%; in the experiment on HEK293, -9.62%; in the experiment on HaCat it was -15.9%; in the experiment on KB-3-1 it was 2.38%.

Regarding `Cc1ncsc1CCCl`, the Potency entry with GB4, in the experiment on HB3, in the experiment on ICS, with JCK, in the experiment on N140 and in the experiment with P94_40 was “inactive” in each case. Also, the Potency result with PAD, in the experiment on PC15, with PC26, with PC49, in the experiment on SC27B and in the experiment on TAB109 was “inactive” throughout. The Potency entry in the experiment with TAB113, in the experiment on TAB165 and with W2 was “inactive” in each case. In addition, the max response in the experiment on CRL-7250 is 3.36%; in the experiment with HEK293 it was -8.24%; in the experiment with HaCat, -12.7%; in the experiment with KB-3-1 it was 6.67%.

For `Clc1cccc(SC2CCNCC2)n1`, the Potency entry with GB4, in the experiment on HB3, in the experiment on ICS, with JCK, in the experiment with N140 and with P93_24 was “inactive” in each case. In addition, the Potency entry with P94_40, with PAD, in the experiment on PC15, with PC26, in the experiment on PC49 and with SC27B was “inactive” throughout. The Potency entry with TAB109, with TAB113, in the experiment with TAB165 and with W2 was “inactive” in each case. Also, the max response with CRL-7250 is -0.448%; in the experiment on HEK293, 1.87%; with HaCat it was -6.24%; with KB-3-1, -11.2%.

Take `O=C(N/N=C/c1ccc([N+](=O)[O-])o1)c1cc([N+](=O)[O-])cc([N+](=O)[O-])c1O`: the Potency in the experiment on HB3 was 1580 nM (active); in the experiment with N140, 708 nM (active); in the experiment with P93_24, 100 nM (active); in the experiment with P94_40, 79.4 nM (active); in the experiment on PAD, 7.1 nM (active); in the experiment with SC27B it was 141 nM (active). Besides, the values for the Potency in the experiment with TAB109 and in the experiment on TAB113 were 14.1 nM (active) and 282 nM (active), respectively. Also, the Potency entry with PC15 is “inactive”. The max response with CRL-7250 is -3.2%; with HEK293 it was 1.49%; with KB-3-1, 15.7%. The molecule was classed as inactive in the experiment on HaCat.

Take `C[C@]12CC[C@H]3[C@@H](CCC4=CC(=O)CC[C@@H]43)[C@@H]1CC[C@@H]2OC(=O)CCc1ccco1`: the max response in the experiment on CRL-7250 is -3%. In addition, the molecule was classed as inactive with HaCat.

As for `CCc1cc2c(s1)-n1c(C)nnc1CN=C2c1ccccc1Cl`, the outcome in the experiment on CRL-7250 was inactive. Also, the max response was -15.5% in the experiment on HEK293, -1.07% in the experiment with HaCat and -14.4% in the experiment on KB-3-1.

In the case of `Oc1ccc(Cl)cc1`, the Potency result in the experiment with GB4, in the experiment on HB3, with ICS, with JCK, in the experiment with N140 and in the experiment on P93_24 was “inactive” each time. For the same molecule, the Potency result with P94_40, with PAD, with PC15, with PC26, in the experiment with PC49 and with SC27B was “inactive” throughout. Moreover, the Potency result in the experiment with TAB109, with TAB113, in the experiment on TAB165 and in the experiment on W2 was “inactive” throughout. In addition, the max response in the experiment with CRL-7250 was -6.01%; with KB-3-1 it was -9.29%. The call with HEK293 and with HaCat was inactive.

For `CCCCCN(C)CCC(O)(P(=O)(O)O)P(=O)(O)O`, the max response with CRL-7250 was -0.0055%; in the experiment on HEK293, -18.4%; in the experiment on HaCat it was -1.92%; with KB-3-1 it was 1.98%. Moreover, in the experiment with KB-3-1, the molecule was classed as inactive.

For `c1ccc(N2CCNCC2)cc1`, the max response with CRL-7250 is 4.63%. Further, the outcome in the experiment on HaCat was inactive.

In the case of `CN1C(=O)NC(=O)C(C)(C2=CCCCC2)C1=O` (configuration not stated), the Potency entry with GB4, in the experiment on HB3, in the experiment with ICS, in the experiment on JCK, in the experiment with N140 and with P93_24 was “inactive” in each case. For the same molecule, the Potency result in the experiment with P94_40, in the experiment with PAD, in the experiment on PC15, in the experiment with PC26, in the experiment with PC49 and in the experiment on SC27B was “inactive” each time. Also, the Potency result in the experiment on TAB109, in the experiment with TAB113, in the experiment on TAB165 and with W2 was “inactive” throughout. Moreover, the max response in the experiment with CRL-7250 is -9.98%; with HaCat it was -13.8%; with KB-3-1, -0.631% and -0.133%. Further, the outcome with HEK293 was inactive.

Turning to `NC1=NC(=O)C(c2ccccc2)O1` (configuration not stated), the max response is -3.81% with CRL-7250, 2.82% in the experiment with HEK293 and 4.09% in the experiment on KB-3-1. In addition, in the experiment with HaCat, the molecule was classed as inactive.

As to `COc1ccc2c(c1OC)C(=O)O[C@H]2[C@@H]1c2cc3c(cc2CCN1C)OCO3`, the Potency entry in the experiment on GB4 and in the experiment with PC26 was “inactive” each time. For the same molecule, the max response with CRL-7250 is 0.738%; in the experiment with HEK293, -2.03%; with HaCat, -4.43%; with KB-3-1, 3.84%.

Take `Clc1ccc(C(c2ccc(Cl)cc2)C(Cl)(Cl)Cl)cc1`: the Potency entry with HB3, in the experiment on JCK, with P93_24, with PC15, with PC49 and in the experiment on SC27B was “inactive” in each case. The Potency result in the experiment on TAB109 is “inactive”. Moreover, in the experiment with W2, the Potency was 6010 nM (active). Also, the max response in the experiment on CRL-7250 is -9.96%; in the experiment with HEK293, -19.8%; in the experiment on HaCat, 1.96%; with KB-3-1 it was -11.6%.

As for `O=C(O)CCCc1ccc(N(CCCl)CCCl)cc1`, the Potency result with GB4, with HB3, in the experiment on ICS, with JCK, in the experiment on N140 and in the experiment with P93_24 was “inactive” in each case. The Potency result with P94_40, in the experiment on PAD, with PC15, in the experiment on PC26, with PC49 and with SC27B was “inactive” in each case. The Potency result in the experiment with TAB109, in the experiment on TAB113 and in the experiment on TAB165 was “inactive” each time. Besides, the molecule was called inactive with CRL-7250, in the experiment on HaCat and in the experiment with KB-3-1. Besides, the values for the max response in the experiment with HEK293 and in the experiment on KB-3-1 were -24.7% and 1.55%, respectively.

As to `NNc1ccccc1`, the Potency result in the experiment on GB4, in the experiment with HB3, in the experiment on ICS, in the experiment with JCK, in the experiment on N140 and in the experiment on P93_24 was “inactive” throughout. Moreover, the Potency entry in the experiment with P94_40, with PAD, in the experiment with PC15, in the experiment on PC26, in the experiment with PC49 and in the experiment with SC27B was “inactive” in each case. Besides, the Potency result in the experiment with TAB109, in the experiment on TAB113 and in the experiment with TAB165 was “inactive” each time. Also, in the experiment on CRL-7250, the molecule was called inactive. The max response was 3.08% with HEK293, 1.05% with HaCat and -8.39% with KB-3-1.
